Screening data from PubChem BioAssay.
NPC1 promoter act – activators of NPC1 promoter. Potency, µM (series often up to 9.22 µM), for inactives: at the top dose activation, hits mostly activators. 320,000 tested, 2.4% active. Huh7 NPC1 promoter luciferase reporter, 24 h; also: % of control where 0% means no effect; nearly all actives have a fitted effect of over 60% in size
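Huh7 reporter cells (NPC1 promoter driving luciferase) are dosed with compound for 24 h at 37 °C, 5% CO2; luciferase detection reagent is then added and luminescence measured after 10 min at ambient temperature.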
Luc counter – blocks Kinase-Glo luciferase, a counter-screen artifact; 200,000 tested, 0.28% active; Potency, µM (titrated, usually from 38.3 µM), inactives show at the top dose activity change, negative = inhibition, most hits filed as inhibitors; Kinase-Glo luciferase, ATP luminescence, 8 min; Q27757; also: % is scaled to controls: 0 for no effect and ±100 for the full control effect; nearly all actives have a fitted effect of over 60% in size
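Compounds were added to a substrate mix at pH 7.2 (50 mM imidazole, 10 uM ATP, within the enzyme's linear range), followed by Kinase-Glo detection reagent; luminescence was measured after 8 minutes at ambient temperature.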
Rab9 promoter act – activates the Rab9 promoter | 320,000 tested, 2.8% active | Huh7 Rab9 promoter-luciferase reporter, luminescence, 24 h | Potency, µM (series often up to 9.22 µM), inactives show top-dose activation, negative = inhibition, actives largely listed as activators; also: % of control where 0% means no effect; nearly all actives have a fitted effect of over 60% in size
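Huh7 reporter line, Rab9 promoter upstream of luciferase. Compound exposure 24 h at 37 °C in reduced-serum medium with 10% FBS. Read-out: luminescence.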
ELG1 genotoxic – genotoxicity induction in ELG1-luciferase HEK293T cells; 330,000 tested, 1.3% active; Potency, µM (series often up to 46 µM), for inactives: top-dose activity change, positive = activation, usual class: activators; HEK293T ELG1-luciferase reporter, luminescence, 16 h; also: % of control where 0% means no effect; nearly all actives have a fitted effect of over 60% in size
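Screening used a luciferase reporter fused to human ELG1 in HEK293T cells. Luminescence was read on a CCD plate imager after 16 hr exposure and 30 min ONE-Glo incubation.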
SMN2 splice enh – SMN2 splice variant enhancement; HEK293 SMN2-luciferase splicing reporter, luminescence, 30-36 h; Potency, µM (highest dose often 46.1 µM), for the others: at the top dose activity change, positive = activation, hits mostly activators; 210,000 tested, 2.8% active; also: % of control where 0% means no effect; nearly all actives have a fitted effect of over 55% in size
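HEK293 cells carry an SMN2 minigene-luciferase reporter in which exon 7 inclusion puts luciferase in frame. Cells were seeded at 2000 cells/well, attached for 10-12 hours, then exposed to compounds for 30-36 hours at 37C before ONE-Glo luminescence.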
FLuc modulator – counter-screen for miR-21 project: firefly luciferase inhibitors or activators. Potency, µM (titrated, usually from 57.5 µM), for the others: top-dose activity change, negative = inhibition, hits mostly inhibitors. 360,000 tested, 6.9% active. purified FLuc, Km substrates, luminescence inhibition. AID 588342. P08659;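 also: plate controls were vehicle for no effect and reference inhibitor for full effect; nearly all actives have a fitted effect of over 55% in size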
Target sequence (P08659 whole entry, looked up): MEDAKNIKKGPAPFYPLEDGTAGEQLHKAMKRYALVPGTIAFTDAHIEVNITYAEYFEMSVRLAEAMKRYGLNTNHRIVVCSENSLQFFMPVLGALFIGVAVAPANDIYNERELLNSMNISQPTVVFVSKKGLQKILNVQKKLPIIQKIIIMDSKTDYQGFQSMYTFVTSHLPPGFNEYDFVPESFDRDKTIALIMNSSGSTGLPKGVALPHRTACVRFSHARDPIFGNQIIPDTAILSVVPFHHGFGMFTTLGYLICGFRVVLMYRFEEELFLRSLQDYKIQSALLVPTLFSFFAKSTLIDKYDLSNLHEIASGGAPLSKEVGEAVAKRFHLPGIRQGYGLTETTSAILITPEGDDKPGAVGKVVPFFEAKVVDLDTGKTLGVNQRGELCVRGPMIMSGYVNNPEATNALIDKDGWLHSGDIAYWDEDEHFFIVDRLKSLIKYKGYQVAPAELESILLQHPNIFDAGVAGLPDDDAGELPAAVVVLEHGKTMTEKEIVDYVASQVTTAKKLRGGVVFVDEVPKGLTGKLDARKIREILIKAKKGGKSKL
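Purified P. pyralis luciferase, 10 nM final, with Km-level 10 uM D-luciferin and 10 uM ATP in 50 mM Tris acetate pH 7.5, 10 mM Mg acetate, 0.01% Tween-20, 0.05% BSA; 6-point qHTS titration about 60 µM downward; luminescence read.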
An asterisk follows results filed as active. Sampled rows, rich in hits. Any-hit rate of the full collection: about 7.4%. Calls follow the shape of the dose curve; as a rule, active = well fitted curve in the direction sought with a large enough effect; inconclusive = small, poorly fitted or top-dose-only effect, or another doubt; inactive = no such curve, though single readings can be large; an effect the other way counts as inactive or inconclusive. Potency is read from the fitted curve at half-maximal effect.

How did COc1ccc(C(=O)Nc2cccc3cccnc23)cc1OC do in these assays?
NPC1 promoter act: 14.7%; Luc counter: 11.8%; Rab9 promoter act: -5.5%; ELG1 genotoxic: 1.0%; SMN2 splice enh: -13.6%; FLuc modulator: 21.3µM*

What do the screens show for `Cc1cc(N)n2ncc(-c3cccc(Br)c3)c2n1`?
NPC1 promoter act: inconclusive; Luc counter: -5.6%; Rab9 promoter act: 2.82µM*; ELG1 genotoxic: 16.4µM*; SMN2 splice enh: 22.3%; FLuc modulator: 15.1µM*

Results for CCN(CC)S(=O)(=O)c1ccc(OC)c(NC(=O)COc2ccc3c(C)cc(=O)oc3c2)c1 ?
NPC1 promoter act: -3.3%; Luc counter: 1.3%; Rab9 promoter act: -6.0%; ELG1 genotoxic: 4.3%; SMN2 splice enh: -9.4%; FLuc modulator: 4.2%

What do the screens show for `O=C(O)CSCC(=O)Nc1ccc(-c2nc3ccccc3s2)cc1`?
NPC1 promoter act: 29.0%; Rab9 promoter act: inconclusive; ELG1 genotoxic: inconclusive; FLuc modulator: 3.01µM*

How did CCN(CC)S(=O)(=O)c1cccc(NC(=O)CSc2nnc(N)s2)c1 do in these assays?
NPC1 promoter act: -1.7%; Luc counter: 2.2%; Rab9 promoter act: -4.3%; ELG1 genotoxic: -1.6%; SMN2 splice enh: -5.0%; FLuc modulator: 0.8%

How did COCCNC(=O)C(c1ccncc1)N(Cc1ccccc1)C(=O)Cn1nnc2ccccc21 (configuration not stated) do in these assays?
NPC1 promoter act: inconclusive; Luc counter: -2.7%; Rab9 promoter act: inconclusive; ELG1 genotoxic: -0.2%; SMN2 splice enh: 12.6µM*; FLuc modulator: inconclusive

What do the screens show for `O=C(Nc1ccccn1)c1ccc(S(=O)(=O)N2CCCC2)cc1`?
NPC1 promoter act: 15.3%; Rab9 promoter act: 20.4%; ELG1 genotoxic: 12.6%; FLuc modulator: inconclusive

Results for Cc1nc2ccc(NC(=O)COc3ccccc3F)cc2s1 ?
NPC1 promoter act: 26.1%; Luc counter: -3.9%; Rab9 promoter act: inconclusive; ELG1 genotoxic: inconclusive; SMN2 splice enh: inconclusive; FLuc modulator: inconclusive

What do the screens show for `Cc1c(C(=O)Nc2cccc(F)c2)cnn1-c1ccccc1`?
NPC1 promoter act: 1.58µM*; Rab9 promoter act: 1.41µM*; ELG1 genotoxic: inconclusive; FLuc modulator: 6.01µM*

How did Cc1cccc(C)c1NC(=O)COc1ccc2c(C)c(Cc3ccccc3)c(=O)oc2c1 do in these assays?
NPC1 promoter act: -1.7%; Rab9 promoter act: -6.6%; ELG1 genotoxic: 0.3%; FLuc modulator: 3.5%

What do the screens show for `N#Cc1ccccc1NC(=O)c1cc2c(=O)n3ccccc3nc2s1`?
SMN2 splice enh: 12.1%; FLuc modulator: -4.5%

How did Cc1cc(C)c2oc(C(=O)Nc3sc4c(c3C(=O)NCc3ccco3)CCC4)cc(=O)c2c1 do in these assays?
SMN2 splice enh: 10.7%; FLuc modulator: -1.9%

What do the screens show for `O=C(NCC1CCCO1)c1sc(=S)n2c1[nH]c(=O)c1ccc(C(=O)N3CCCCC3)cc12` (configuration not stated)?
NPC1 promoter act: -4.7%; Luc counter: -1.1%; Rab9 promoter act: 1.0%; ELG1 genotoxic: -1.7%; SMN2 splice enh: 8.7%; FLuc modulator: 21.3µM*

Results for CCCCc1nc2cc(C(=O)N(C)C3CCOCC3)ccc2o1 ?
NPC1 promoter act: inconclusive; Rab9 promoter act: 2.51µM*; ELG1 genotoxic: 9.2µM*; FLuc modulator: 13.5µM*

How did COc1c(C=O)c(O)cc2c1C(=O)c1ccccc1C2=O do in these assays?
SMN2 splice enh: -0.6%

Results for CCCOc1ccc(Br)cc1/C=N/O ?
Luc counter: 1.4%; SMN2 splice enh: -17.3%; FLuc modulator: -0.7%

Results for Cc1cc(Cl)ccc1NC(=O)CCS(=O)(=O)c1cc2c(cc1C)NC(=O)CO2 ?
FLuc modulator: -0.4%

What do the screens show for `CCN(CC)c1ccc(NC(=O)c2cc(S(=O)(=O)N3CCc4ccccc43)cn2C)c(C)c1`?
FLuc modulator: -3.3%

How did Cc1c(S(=O)(=O)N2CCCCC2)c(=O)n(C)c(=O)n1C do in these assays?
NPC1 promoter act: -0.4%; Rab9 promoter act: -1.2%; ELG1 genotoxic: 0.8%; FLuc modulator: -1.2%
